According to PubChem BioAssay AID2642 (Johns Hopkins Ion Channel Center, 2010):
The whole screen tested about 310,000 compounds, of which about 3,900 (1.3%) were called active.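 Rule for the calls: active = compounds whose thallium flux B-score, printed positive for inhibition, exceeds three library SD while starting fluorescence stays within three; inactive = the rest.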 The entries come from a sample that favours actives as a whole.

Target: Potassium voltage-gated channel subfamily KQT member 1 (Homo sapiens) (UniProt P51787)
Assay: inhibitors of human KCNQ1 channel, primary screen, cell-based, thallium flux, high-throughput (AID 2642);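 note: channel opened by potassium depolarization with thallium stimulus after 20 min compound exposure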
Details: CHO-K1 KCNQ1, FluxOR thallium flux fluorescence, at 10 µM; hits give high values

Sequence of Potassium voltage-gated channel subfamily KQT member 1 (Homo sapiens) (P51787 whole entry, looked up): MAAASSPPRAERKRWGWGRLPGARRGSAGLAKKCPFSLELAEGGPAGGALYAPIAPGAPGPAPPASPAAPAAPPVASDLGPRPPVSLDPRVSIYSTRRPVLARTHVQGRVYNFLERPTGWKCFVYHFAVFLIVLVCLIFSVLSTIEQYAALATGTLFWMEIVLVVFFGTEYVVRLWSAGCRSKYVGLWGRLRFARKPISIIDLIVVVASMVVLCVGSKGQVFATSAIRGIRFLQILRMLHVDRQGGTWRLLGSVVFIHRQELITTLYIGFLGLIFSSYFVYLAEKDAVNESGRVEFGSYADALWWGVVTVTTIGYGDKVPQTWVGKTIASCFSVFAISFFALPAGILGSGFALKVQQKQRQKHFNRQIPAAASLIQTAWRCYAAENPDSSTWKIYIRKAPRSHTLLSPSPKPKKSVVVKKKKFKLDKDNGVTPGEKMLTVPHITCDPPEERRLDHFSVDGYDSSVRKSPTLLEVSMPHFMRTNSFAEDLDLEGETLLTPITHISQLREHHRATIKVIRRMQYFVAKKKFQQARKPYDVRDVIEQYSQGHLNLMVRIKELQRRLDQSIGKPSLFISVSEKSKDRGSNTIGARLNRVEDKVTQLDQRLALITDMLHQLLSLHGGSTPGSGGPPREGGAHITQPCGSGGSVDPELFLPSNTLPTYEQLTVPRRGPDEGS

Row | Compound | B-score
1 | CCC(O)C1CCN(Cc2cn(-c3ccc(OC)cc3)nc2-c2cccc(F)c2)CC1 (configuration not stated) | inactive
2 | Cc1c(C(=O)OC(C)C)sc(NC(=O)c2cccnc2)c1C#N | 9 (active)
3 | COc1ccc(CCNC(=O)C(=O)NCC2OCCN2S(=O)(=O)c2ccc(OC)c(C)c2)cc1 (configuration not stated) | inactive
4 | COc1ccc(C2C(C#N)=C(/N=C/N3CCOCC3)OC3=C2C(=O)CC(C)(C)C3)cc1OC (configuration not stated) | inactive
5 | COc1ccc(CC(=O)OC(C)C(=O)Nc2ccc(S(N)(=O)=O)cc2)cc1 (configuration not stated) | inactive
6 | CC(OC(=O)CN1C(=O)COc2ccccc21)C(=O)NCc1ccc(F)cc1 (configuration not stated) | inactive
7 | COc1ccc(/C=C(\C#N)c2c[nH]c3ccccc23)cc1 | inactive
8 | CCc1ccccc1NC(=O)c1ccc2snnc2c1 | inactive
9 | COc1ccc(Cl)cc1NC(=O)C(C)N1CCc2ccccc21 (configuration not stated) | 7 (active)
10 | COc1cccc2c(C)c(C(=O)O)[nH]c12 | inactive
11 | COc1ccc(N2CCN(C(=O)c3ccc(N4CCCCS4(=O)=O)cc3)CC2)cc1 | inactive
12 | CC(=O)N/N=C(\C)c1ccc(Br)cc1Br | inactive
13 | CN1C2CCC1/C(=C\c1ccccc1Cl)C(=O)/C2=C\c1ccccc1Cl | 10 (active)
14 | COc1ccc(-c2cc(C(F)(F)F)nc(S(C)(=O)=O)n2)cc1OC | 7 (active)
15 | COc1ccc(OCCNS(=O)(=O)Cc2ccccc2)cc1 | inactive
16 | CC1CCN(C(=S)NC(=O)c2ccccc2Br)CC1 | inactive
17 | COc1ccc(S(=O)(=O)NCCCCOc2ccc(Cl)cc2)cc1 | 9 (active)
18 | Cc1cccc(-c2nc3ccc(C(=O)NCCN4CCN(C)CC4)cc3nc2-c2cccc(C)c2)c1 | 7 (active)
19 | CN(C)CCCN(C(=O)c1ccc(S(=O)(=O)N2CCCc3ccccc32)cc1)c1nc2ccc(F)cc2s1 | inactive
20 | CCOC(=O)c1sc(NC(=O)CSc2nc(C)cc(C(F)(F)F)n2)c(C#N)c1C | inactive
21 | COc1ccc(S(=O)(=O)N2CCN(C)CC2)c(C)c1 | inactive
22 | O=C1N(c2ccccc2)C(=Nc2ccccc2)SC12CC2 | inactive
23 | COCCN1C2=C(COC(C)(C)C2)C(=S)NC1c1ccccc1 (configuration not stated) | inactive
24 | O=C(CNCCC1=CCCCC1)Nc1ccccc1N1CCCCCC1 | 12 (active)
25 | CC(C)OC(=O)C(C#N)c1nc2ccccc2nc1N1CCN(Cc2ccccc2)CC1 (configuration not stated) | 7 (active)
26 | CCOc1ccc2nc(NC(=O)c3cc([N+](=O)[O-])ccc3N3CCOCC3)sc2c1 | inactive

Row | Compound | B-score
27 | CCOC(=O)c1cnc(COc2ccccc2Cl)[nH]c1=O | inactive
28 | Cc1ccc(NC(=O)CC(=O)Nc2ccc(C)cc2)cc1 | inactive
29 | CN1CCN(CC(=O)Nc2cccc([N+](=O)[O-])c2)CC1 | inactive
30 | CCCCOc1ccc(C(=O)NCC(=O)OCC(=O)N2CCN(S(=O)(=O)c3ccc(C)cc3C)CC2)cc1 | inactive
31 | COc1ccc(-c2oc(/N=C/N3CCCC3)c(C#N)c2-c2ccc(OC)cc2)cc1 | inactive
32 | CC(C(=O)NCC1CCCCC1)N(C)Cc1cccc(Cl)c1 (configuration not stated) | 8 (active)
33 | COc1ccc(S(=O)(=O)N2CCCC2CNC(=O)C(=O)NC2CC2)cc1 (configuration not stated) | inactive
34 | CCOC(=O)C1CCN(Cc2coc3ccc(Cl)cc3c2=O)CC1 | inactive
35 | Fc1ccc(/C=N/n2c(COc3ccccc3)n[nH]c2=S)cc1 | inactive
36 | CN(C)CCCN1C(=O)CSC1c1ccc([N+](=O)[O-])cc1 (configuration not stated) | inactive
37 | Cc1ccccc1NC(=O)CSc1ccc2nnc(-c3ccccn3)n2n1 | inactive
38 | O=C(NCc1ccccc1Cl)C1CCN(S(=O)(=O)N2CCOCC2)CC1 | inactive
39 | CC1(C(=O)N/N=C/c2cc3c(cc2Br)OCO3)CC1(Br)Br (configuration not stated) | 9 (active)
40 | Cc1c(OC(C)C(=O)N[C@@H](Cc2ccccc2)C(=O)O)ccc2c3c(c(=O)oc12)CCCC3 (some centres not stated) | inactive
41 | COc1ccc(/C=C2\SC(=O)N(CCC(=O)NCCCn3ccnc3)C2=O)cc1 | inactive
42 | Cc1cccc(NC(=O)c2ccc([N+](=O)[O-])o2)c1 | inactive
43 | O=C(Nc1nc2ccc([N+](=O)[O-])cc2s1)c1ccc(S(=O)(=O)N2CCCc3ccccc32)cc1 | 9 (active)
44 | O=C(CCC(=O)c1cccs1)Nc1nc2ccccc2s1 | inactive
45 | CC(C)(CCl)C(=O)Nc1ccc(Sc2ccc(F)cc2)cc1 | 9 (active)
46 | COc1ccc(CCNCC(O)Cn2ccc3ccccc32)cc1OC (configuration not stated) | inactive
47 | O=C(CN1C(=O)NC2(CCCC2)C1=O)OCCOc1ccc(F)cc1 | inactive
48 | CCCCSc1nc2ccccc2[nH]1 | inactive
49 | S=C(NCCc1ccccc1)Nc1ccccc1 | inactive
50 | Cc1cc(C(=O)NC2CCCc3c2cnn3-c2cccc(C)c2C)c(C)o1 (configuration not stated) | inactive
51 | CCCNC(=O)c1ccc(N2CCC3(CC2)CC(c2ccc(Cl)cc2)=NO3)c([N+](=O)[O-])c1 | inactive
52 | Cc1cccc(N2CCN(C(=O)c3cnn4c(C(F)F)cc(-c5ccccc5)nc34)CC2)c1C | 7 (active)

Row | Compound | B-score
53 | Cc1nnc(-c2ccc(Oc3ccc(C)c(C)c3)c([N+](=O)[O-])c2)o1 | inactive
54 | CCN(CC)S(=O)(=O)c1ccc(OC(C)C)c(N)c1 | inactive
55 | CCCc1cc(=O)[nH]c(SCC(=O)Nc2sc3c(c2C#N)CCCC3)n1 | inactive
56 | CCSc1nsc(NC(=O)Nc2ccccc2OC)n1 | inactive
57 | CCC(C(=O)OCC(=O)Nc1ccc(C(=O)Nc2ccc(OC)cc2)cc1)c1ccccc1 (configuration not stated) | inactive
58 | CC(C)c1ccc(NC(=O)NC2CCCCC2)cc1 | inactive
59 | CN1CCc2ccccc2C1Cc1ccccc1NC(=O)c1sc2ccccc2c1Cl (configuration not stated) | inactive
60 | CCC1=Nc2cc(C(=O)NCCN3CCCC3)ccc2Sc2ccc(C)cc21 | inactive
61 | CN1CCN(CCCNC(=O)c2ccc(/C=C3\Oc4ccccc4N(Cc4ccc(Cl)cc4)C3=O)cc2)CC1 | inactive
62 | CCCOc1ccc(C(=O)C(CCC(CNCC)C(=O)c2ccc(OCCC)cc2)CNCC)cc1 (configuration not stated) | 6 (active)
63 | COc1ccc(N(C)S(=O)(=O)c2ccc3c(c2)CC(C)N3C(=O)C2CC2)c(OC)c1 (configuration not stated) | inactive
64 | Cc1ccc(C)c(-n2cc(CN3CCN(C(=O)c4ncn[nH]4)CC3)c(-c3ccccc3)n2)c1 | inactive
65 | COc1ccc(-c2csc3ncnc(N4CCN(S(=O)(=O)c5cccc(F)c5)CC4)c23)cc1 | 6 (active)
66 | CCN(C(=O)COC(=O)c1sccc1C)c1c(N)n(Cc2ccccc2)c(=O)[nH]c1=O | inactive
67 | O=C(c1cc(-c2ccco2)nc2ccccc12)N(Cc1nnc(-c2ccc(Cl)cc2)o1)C1CC1 | inactive
68 | COc1cc(/C=C(\C#N)c2nc3c(s2)CC(C)CC3)ccc1O (configuration not stated) | inactive
69 | N#Cc1c(Cl)nc(-c2cccnc2)nc1-c1ccccc1 | inactive
70 | Cn1nccc1C(=O)NC1CCCc2c1cnn2-c1ccccc1F (configuration not stated) | 6 (active)
71 | Cc1cccc(NC(=O)c2ccc3c(=O)n(CC4CCCO4)c(=S)[nH]c3c2)c1 (configuration not stated) | inactive
72 | CCC(C)(C)NC(=O)/C=C/c1cc(OC)c(OC)c(S(=O)(=O)N2CCc3ccccc32)c1 | inactive
73 | COc1cccc(N(CC(=O)Nc2cccc(N(C)S(C)(=O)=O)c2)S(C)(=O)=O)c1 | inactive
74 | O=c1c(-c2ccccc2)coc2c(CN3CCOCC3)c(O)ccc12 | inactive
75 | CCOC(=O)CSC1=C(C#N)C(c2sccc2C)CC(=O)N1 (configuration not stated) | inactive
76 | COc1cnc(-c2ccccn2)nc1Oc1ccc(C(C)(C)C)cc1 | inactive
77 | Oc1ccccc1C1=NN(c2ccccc2)C(c2ccccc2)C1 (configuration not stated) | 7 (active)
78 | Cc1noc(C)c1CSCC(=O)N(CCC(C)C)c1c(N)n(Cc2ccccc2)c(=O)[nH]c1=O | inactive

Row | Compound | B-score
79 | S=C(NCc1ccco1)Nc1ccc2c(c1)OCCO2 | inactive
80 | CCc1nnc(NC(=O)CCCSc2nc3ccccc3[nH]2)s1 | inactive
81 | C=CCOC(=O)C1=C(C)NC(SCC(=O)OCC)=C(C#N)C1c1ccc(C)cc1 (configuration not stated) | 6 (active)
82 | Cc1cccc(NC(=O)c2sc(-c3ccccc3)nc2-c2ccc([N+](=O)[O-])cc2)c1 | 6 (active)
83 | COc1ccc(N2CCN(C(=O)c3cn(C)c4ccc(S(=O)(=O)N5CCOCC5)cc4c3=O)CC2)cc1 | inactive
84 | COc1ccc(NC(=O)c2oc3ccc(S(=O)(=O)N4CCOCC4)cc3c2C)cc1 | inactive
85 | Cc1cc(C(F)(F)F)nn1-c1nc(-c2ccco2)cc(C(F)(F)F)n1 | inactive
86 | Cc1ccc2nc(-c3ccncc3)cc(C(=O)Nc3ccc(OC(F)F)cc3)c2c1 | inactive
87 | CCN(CC(=O)Nc1c(F)cccc1F)C(=O)c1ccc(Sc2nncn2C)c([N+](=O)[O-])c1 | inactive
88 | CCCN(CC1COc2ccccc2O1)C(=S)Nc1ccc(C)cc1 (configuration not stated) | inactive
89 | CC(=O)Nc1cccc(NC(=O)c2ccc3c(c2)CCN3S(C)(=O)=O)c1 | inactive
90 | COc1ccc(S(=O)(=O)NCC(=O)NCc2cc(=O)n(C)c(=O)n2C)cc1F | inactive
91 | COc1ccc(-c2csc3ncnc(N4CCN(S(=O)(=O)c5ccccc5C#N)CC4)c23)cc1 | inactive
92 | CC1CCCN(C(C(=O)Nc2ccc(C(C)C)cc2)c2ccc3c(c2)OCO3)C1 (configuration not stated) | 7 (active)
93 | O=C(Nc1nc(-c2ccco2)c(-c2ccco2)s1)c1ccco1 | inactive
94 | O=C(CNS(=O)(=O)c1ccccc1)NCC(=O)OCc1ccccc1F | inactive
95 | CN1CCN(NC(=O)Nc2ccc(Br)cc2)CC1 | inactive
96 | COc1cccc(OCCCN2CCCCCC2)c1 | inactive
97 | O=c1cc(O)nc(SCc2ccccc2Cl)[nH]1 | inactive
98 | O=C(CCl)Nc1ccc(Sc2ccc(NC(=O)CCl)cc2)cc1 | inactive
99 | CSc1nccc(NC(=O)c2ccc(C(C)(C)C)cc2)n1 | 7 (active)
100 | COC(=O)CNC(=O)c1cc(-c2ccncc2)nc2ccccc12 | inactive
101 | CC1Cc2ccccc2N1S(=O)(=O)c1c(N)n(C)c(=O)n(C)c1=O (configuration not stated) | inactive
102 | COc1ccc(CCNC(=O)CN(c2ccccc2)S(C)(=O)=O)cc1 | inactive
